Rin1-Abl PPI inh: blocks binding of human Rin1 to Abl; P00519+Q13671; TR-FRET Rin1/Abl binding, biochemical; inhibition, % at 7.35 µM; 0.4% of 360,000 active; AID 588664; in the data active = inhibition above about 5%, passing the limit was not always enough
pPAFAH inh: pPAFAH (human) enzyme inhibition; recombinant pPAFAH, FP-rhodamine probe fluorescence polarization; inhibition, % at 3.39 µM; 1.5% of 330,000 active;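 active = inhibition above the mean inhibition across the screen plus 3 SD, cut at about 25% in these data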;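 note: inhibitors block binding of the rhodamine activity-based probe so polarization drops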
PAFAH1B2 inh: PAFAH1B2 (human) inhibition; P68402; recombinant PAFAH1B2, FP-rhodamine activity probe, fluorescence polarization; inhibition, % at 3.39 µM; 1.2% of 340,000 active; AID 492953;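 active = inhibition above the mean of all tested compounds plus 3 SD, cut at about 24% in these data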
PAFAH1B3 FP inh: blocks human PAF acetylhydrolase 1B catalytic subunit 3; Q15102; recombinant PAFAH1B3, FP-rhodamine probe, fluorescence polarization; inhibition, % at 3.39 µM; 0.28% of 340,000 active;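 active = inhibition above the screen-wide average of all tested compounds plus 3 SD, cut at about 25% in these data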
PAFAH2 inh: PAFAH2 (human) inhibition. Q99487. recombinant PAFAH2, FP-rhodamine activity probe, fluorescence polarization. inhibition, % at 3.39 µM. 0.99% of 340,000 active. AID 492956;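 active = inhibition above the mean over all tested compounds plus 3 SD, cut at about 30% in these data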;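 note: inhibitors block probe labeling of enzyme so polarization drops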
eLon inh: inhibits E. coli Lon protease. purified E. coli Lon protease, fluorescence polarization. inhibition, % at 7.94 µM. 0.42% of 360,000 active; in the data active = inhibition above about 13%, passing the limit was not always enough
Target sequence (P0A9M0 whole entry, looked up): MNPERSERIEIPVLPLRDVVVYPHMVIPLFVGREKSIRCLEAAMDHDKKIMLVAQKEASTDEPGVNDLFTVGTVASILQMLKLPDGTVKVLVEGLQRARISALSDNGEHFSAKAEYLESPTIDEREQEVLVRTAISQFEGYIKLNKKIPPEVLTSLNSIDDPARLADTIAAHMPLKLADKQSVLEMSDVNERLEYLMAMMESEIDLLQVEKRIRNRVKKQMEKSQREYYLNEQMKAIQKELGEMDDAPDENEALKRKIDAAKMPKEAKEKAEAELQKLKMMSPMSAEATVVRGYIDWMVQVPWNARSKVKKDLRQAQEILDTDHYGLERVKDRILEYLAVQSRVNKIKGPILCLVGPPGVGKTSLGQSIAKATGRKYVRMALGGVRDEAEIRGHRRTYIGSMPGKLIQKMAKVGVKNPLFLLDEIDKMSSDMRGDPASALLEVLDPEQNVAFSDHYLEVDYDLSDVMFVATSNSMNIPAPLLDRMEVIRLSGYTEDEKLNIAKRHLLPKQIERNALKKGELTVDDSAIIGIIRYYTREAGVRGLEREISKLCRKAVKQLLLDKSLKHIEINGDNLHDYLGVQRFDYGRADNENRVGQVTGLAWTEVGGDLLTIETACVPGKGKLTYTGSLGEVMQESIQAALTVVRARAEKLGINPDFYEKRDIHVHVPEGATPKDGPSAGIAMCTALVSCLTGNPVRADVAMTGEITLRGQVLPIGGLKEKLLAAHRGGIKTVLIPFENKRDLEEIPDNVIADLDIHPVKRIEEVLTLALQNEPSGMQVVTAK
Hits are given with their value; . = inactive; / = not tested or not shown. Most compounds without a hit are left out; they make up all but 3.1% or so of the library.

SMILES	Rin1-Abl PPI inh	pPAFAH inh	PAFAH1B2 inh	PAFAH1B3 FP inh	PAFAH2 inh	eLon inh
O=C(NCc1ccco1)c1cccc2c1C(=O)c1ccc(N3CCC(Cc4ccccc4)CC3)cc1S2(=O)=O	.	33	.	.	.	.
COc1ccc(NC(=O)Cc2ccc(C)cc2)c([N+](=O)[O-])c1	.	.	.	.	.	.
Cc1noc(C)c1C(=O)N1CCC1(C)C(=O)NS(=O)(=O)Cc1cccc(Cl)c1 (stereo unspecified)	.	/	/	/	/	.
CC(C)C(NC(=O)C1(NC(=O)OCc2ccccc2)CCCC1)C(=O)O (stereo unspecified)	.	/	.	.	.	.
O=C1C=CC(=C(c2ccc(O)cc2)c2ccc(O)cc2)C=C1	.	.	24	.	.	.
O=c1[nH]c2cc(Cl)ccc2c(O)c1-c1cccc(Oc2ccccc2)c1	.	.	32	.	.	.
CN(C(=O)CSc1nc(-c2ccc(C(C)(C)C)cc2)c(C#N)c(=O)[nH]1)C1CCCCC1	.	.	31	.	.	.
CCCN1CCc2nc(SCC(=O)Nc3ccc(C)c(Cl)c3)[nH]c(=O)c2C1	.	.	.	.	.	.
Cc1ccc(NC(=O)CNc2cccc(S(=O)(=O)N3CCCCC3)c2)cc1F	.	31	.	.	.	.
CC1CCC(NC(=O)c2cccc(S(=O)(=O)N3CCN(c4ccc(F)cc4)CC3)c2)CC1 (stereo unspecified)	.	.	.	.	.	.
COc1ccccc1C(=O)NCC(=O)N1CC=C(c2ccccc2)CC1	.	.	.	.	.	.
C[C@H](NC(=O)c1nc[nH]c1C(=O)NCC(=O)OCc1ccccc1)c1ccccc1	.	.	34	.	.	.
CC(C)(c1ccc(O)cc1)c1ccc(O)cc1	.	.	48	.	.	.
COc1cccc(CSc2nc3sc(C)c(C)c3c(=O)n2Cc2ccco2)c1	.	26	.	.	.	.
CCOc1ncccc1C(=O)OCC(=O)Nc1ccc(-c2nc3ccc(C)cc3s2)cc1	.	25	.	.	.	.
Cc1cc(C)cc(-n2c(SCC(=O)NCc3ccc4c(c3)OCO4)nc3ccccc3c2=O)c1	.	.	.	.	.	.
CCOc1ccc(CCNC(=O)COC(=O)COc2ccc(Cl)cc2)cc1OCC	.	26	.	.	.	.
CN1OC(COC(=O)c2ccc(Cl)cc2Cl)CC1c1ccccc1 (stereo unspecified)	.	26	.	.	.	.
COCC(=O)Nc1ccc2c(c1)[C@@H]1C[C@H](CC(=O)OC)O[C@H](CO)[C@@H]1O2	.	/	/	/	/	.
COc1ccc(CCNC(=O)CCCCC(=O)NCCc2ccc(OC)c(OC)c2)cc1OC	.	.	.	.	.	.
CCOC(=O)/C(=C\C=C\N1CCOCC1)C(C)=O	.	.	.	.	.	.
O=C(Nc1cc([N+](=O)[O-])ccc1O)c1cccc(C(=O)Nc2cc([N+](=O)[O-])ccc2O)c1	.	.	.	34	33	.
COc1cccc(Nc2nc(N)c([N+](=O)[O-])c(N3CCOCC3)n2)c1	.	.	.	.	.	.
N#CC1=C(c2ccc(-c3ccccc3)cc2)COC1=O	.	26	.	.	.	.
CCNC(=S)NNC(=O)c1cc(-c2ccc(OC)cc2)nc2ccccc12	.	.	28	.	.	.
SMILES	Rin1-Abl PPI inh	pPAFAH inh	PAFAH1B2 inh	PAFAH1B3 FP inh	PAFAH2 inh	eLon inh
O=C(O)CCCC(=O)Nc1ccc(Br)cc1C(=O)O	.	.	27	.	.	.
COc1ccc(Nc2oc(COc3ccc(Cl)cc3)nc2C#N)cc1	.	.	.	.	.	.
Cc1noc(C)c1C(=O)Nc1sc(C)c(-c2ccccc2)c1C#N	.	.	.	.	.	.
COc1cccc(C(O)c2ncc(-c3ccccc3)[nH]2)c1 (stereo unspecified)	.	/	/	/	/	.
Cc1ccc(C(=O)OCC(=O)Nc2ccc(C)c(S(=O)(=O)N3CCCCC3)c2)o1	.	/	/	/	/	.
COc1ccc(NC(=O)O/N=C/c2ccc(Br)cc2)cc1	.	.	46	.	.	.
COc1ccc2c(CC(=O)NCc3ccc4c(c3)OCO4)coc2c1	.	32	.	.	.	.
CCOc1cc(C(=O)OCC(=O)c2c(C)[nH]c3ccccc23)ccc1OCC(=O)N1CCOCC1	.	.	.	.	.	.
Cc1cccc(CS(=O)(=O)c2ncc(CO)n2C)c1	.	.	.	.	.	.
O=C(NNC(=S)Nc1ccccc1)c1cc(-c2cccnc2)nc2ccccc12	.	.	.	.	.	.
O=C(NNC(=O)c1ccccc1O)c1ccc(-c2ccc([N+](=O)[O-])cc2)o1	.	32	.	.	39	.
CC(C)=CCC[C@H](C)C[C@@H]1Cc2[nH][nH]c(=O)c2[C@H](c2ccc(F)cc2)O1	/	/	/	/	/	.
O=C(N/N=C/c1cc(Cl)cc([N+](=O)[O-])c1O)c1ccc2c(c1)OCO2	.	.	.	.	.	.
CC(=O)N1c2ccc(S(=O)(=O)NCCc3ccc(Cl)cc3)cc2CC1C (stereo unspecified)	.	30	.	.	.	.
CCOc1cc(/C=C2\C(=O)N(c3cccc(C(=O)O)c3)N=C2C(F)(F)F)ccc1OCC(=O)Nc1ccccc1OC	/	37	/	/	/	/
O=C1CCC(C(=O)N2CCN(c3ccccc3)CC2)CN1CC1CCCCC1 (stereo unspecified)	.	.	.	.	.	.
COc1cc(C)ccc1OCc1cc(C(=O)N(Cc2c(C)nn(C)c2C)C2CC2)no1	.	.	.	.	.	.
CCOc1ncccc1C(=O)OCC(=O)NC1CCCCC1	.	31	.	.	79	.
Brc1ccc(CSc2nnc(-c3ccco3)o2)cc1	.	.	27	.	.	.
C[C@H](NS(=O)(=O)OCC(Cl)(Cl)Cl)C1CC1c1ccccc1 (stereo partly specified)	.	26	32	.	.	.
CC(C)(C(=O)N[C@H](CO)c1ccccc1)C(=O)N[C@H](CO)c1ccccc1	.	.	.	.	.	.
O=c1[nH]cnc(CN2CCCCC2)c1O	.	/	.	.	.	.
CC1(C)C=Cc2c(c3c(c4c(=O)c(-c5ccc(O)cc5)coc24)OC(C)(C)CC3)O1	.	26	.	.	.	.

Screens from PubChem.
